# Data reported in PMC8384837, “Expanding the binding specificity for RNA recognition by a PUF domain”.
# Substitutions are numbered along the chain they refer to.
# Assays:
# Experiment in all cases: yeast three-hybrid, YBZ-1, SC-Leu-His + 0.5 mM 3-AT, 4 days
# Settings in all cases: tags: N-Gal4 AD-HA kept; label: inside an RPR1-promoter hybrid RNA with tandem MS2 sites; ssRNA
# [1] = biological target: PUM1 PUF domain R2-DWI (Homo sapiens, UniProt Q14671 828-1176, N899D;Y900W;Q903I)
# Method in brief: (§1)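 Sequencing with Illumina followed PCR amplification of the repeat regions from transformants grown four days on SC-Leu (input) or SC-Leu-His + 0.5 mM 3-AT (selection). The transformants were strain YBZ-1 with a LexA–MS2 coat fusion and a HIS3 reporter, carrying Pumilio-1 PUF domain libraries and matching RNA elements. The interaction score is the log change in variant frequency from input to selection, computed in log2 with a pseudocount of 1 for absent variants.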
# [2] = biological target: PUM1 PUF domain R4-SRA (Homo sapiens, UniProt Q14671 828-1176, N971S;H972R;Q975A)
# Method in brief: as §1
# [3] = biological target: T1, PUM1 PUF domain R6-RFG (Homo sapiens, UniProt Q14671 828-1176, N1043R;Y1044F;Q1047G)
# T1 sequence: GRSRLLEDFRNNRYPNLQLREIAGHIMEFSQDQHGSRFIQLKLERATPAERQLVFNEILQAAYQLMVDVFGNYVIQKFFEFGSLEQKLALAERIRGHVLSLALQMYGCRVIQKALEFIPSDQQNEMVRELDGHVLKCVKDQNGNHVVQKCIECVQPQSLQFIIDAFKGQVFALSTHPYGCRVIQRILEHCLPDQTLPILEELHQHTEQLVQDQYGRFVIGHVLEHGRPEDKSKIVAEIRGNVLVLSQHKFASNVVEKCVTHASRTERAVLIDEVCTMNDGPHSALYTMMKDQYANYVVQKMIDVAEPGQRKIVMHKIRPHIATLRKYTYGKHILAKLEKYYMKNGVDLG
# Method in brief: as §1
# [4] = biological target: T2, PUM1 PUF domain R6-YHR (Homo sapiens, UniProt Q14671 828-1176, N1043Y;Y1044H;Q1047R)
# T2 sequence: T1 sequence with R216Y, F217H, G220R
# Method in brief: as §1
# [5] = biological target: T3, PUM1 PUF domain R6-KWA (Homo sapiens, UniProt Q14671 828-1176, N1043K;Y1044W;Q1047A)
# T3 sequence: T1 sequence with R216K, F217W, G220A
# Method in brief: as §1
# [6] = biological target: T4, PUM1 PUF domain R6-SHK (Homo sapiens, UniProt Q14671 828-1176, N1043S;Y1044H;Q1047K)
# T4 sequence: T1 sequence with R216S, F217H, G220K
# Method in brief: as §1
# [7] = biological target: T5, PUM1 PUF domain R6-LHS (Homo sapiens, UniProt Q14671 828-1176, N1043L;Y1044H;Q1047S)
# T5 sequence: T1 sequence with R216L, F217H, G220S
# Method in brief: as §1
# [8] = biological target: PUM1 PUF domain R8-RHC (Homo sapiens, UniProt Q14671 828-1176, N1122R;Y1123H;Q1126C)
# Method in brief: as §1
# [9] = biological target: PUM1 PUF domain R5-LSR (Homo sapiens, UniProt Q14671 828-1176, C1007L;R1008S;Q1011R)
# Method in brief: as §1
# [10] = biological target: PUM1 PUF domain R8-KRI (Homo sapiens, UniProt Q14671 828-1176, N1122K;Y1123R;Q1126I)
# Method in brief: as §1
sequence,measurement,setting,value
GGCUAGAACUAGUGGAUCCCCCGGCGCCCGGCGGCUCGAGCCCGGGUAAGUGUAAAAAGUCUGCAUGCCGCCGGGCGCCAUGCCUGCAGGUCGACUCUAGAAAACAUG,binding signal,[1],6.3 log2 enrichment (interaction score)
GGCUAGAACUAGUGGAUCCCCCGGCGCCCGGCGGCUCGAGCCCGGGUAAGUGUAUAUAGUCUGCAUGCCGCCGGGCGCCAUGCCUGCAGGUCGACUCUAGAAAACAUG,binding signal,[2],1.92 log2 enrichment (interaction score)
GGCUAGAACUAGUGGAUCCCCCGGCGCCCGGCGGCUCGAGCCCGGGUAAGUGUAAAUAGUCUGCAUGCCGCCGGGCGCCAUGCCUGCAGGUCGACUCUAGAAAACAUG,binding signal,[3],3.56 log2 enrichment (interaction score)
same,binding signal,[4],4.05 log2 enrichment (interaction score)
same,binding signal,[2],4.71 log2 enrichment (interaction score)
same,binding signal,[5],2 log2 enrichment (interaction score)
same,binding signal,[6],3.34 log2 enrichment (interaction score)
same,binding signal,[7],2.24 log2 enrichment (interaction score)
same,binding signal,[8],3.41 log2 enrichment (interaction score)
same,binding signal,[9],0.51 log2 enrichment (interaction score)
GGCUAGAACUAGUGGAUCCCCCGGCGCCCGGCGGCUCGAGCCCGGGUAAGUGCAAAUAGUCUGCAUGCCGCCGGGCGCCAUGCCUGCAGGUCGACUCUAGAAAACAUG,binding signal,[5],4.16 log2 enrichment (interaction score)
GGCUAGAACUAGUGGAUCCCCCGGCGCCCGGCGGCUCGAGCCCGGGUAAGUGUACAUAGUCUGCAUGCCGCCGGGCGCCAUGCCUGCAGGUCGACUCUAGAAAACAUG,binding signal,[2],1.76 log2 enrichment (interaction score)
GGCUAGAACUAGUGGAUCCCCCGGCGCCCGGCGGCUCGAGCCCGGGUAAGCGUAAAUAGUCUGCAUGCCGCCGGGCGCCAUGCCUGCAGGUCGACUCUAGAAAACAUG,binding signal,[10],2.91 log2 enrichment (interaction score)
same,binding signal,[8],4.55 log2 enrichment (interaction score)
GGCUAGAACUAGUGGAUCCCCCGGCGCCCGGCGGCUCGAGCCCGGGUAAGUGAAAAUAGUCUGCAUGCCGCCGGGCGCCAUGCCUGCAGGUCGACUCUAGAAAACAUG,binding signal,[5],2.73 log2 enrichment (interaction score)
GGCUAGAACUAGUGGAUCCCCCGGCGCCCGGCGGCUCGAGCCCGGGUAAGUGUCAAUAGUCUGCAUGCCGCCGGGCGCCAUGCCUGCAGGUCGACUCUAGAAAACAUG,binding signal,[9],2.6 log2 enrichment (interaction score)
